Activity calls are given as the source filed them. The call rests on the fitted dose curve; in most records, active means well fitted cell-killing curve with a large enough effect in the repeat runs; inconclusive means weak or mixed curves, or effect the other way; inactive means flat fitted curve, though single readings scatter.
Assay: qHTS assay to identify small molecule HDAC inhibitors - cell viability counter screen (AID 1259365); further: nearly all actives have a fitted effect of over 50% in size
Settings: HCT-116 viability, CellTiter-Glo ATP luminescence, 2 h; series mostly up to 92.4 µM; activity change, negative = cytotoxicity: at the top concentration
From the text: U.S. Tox21 Program National Center for Advancing Translational Sciences [NCATS] NIH Chemical Genomics Center [NCGC] U.S. Environmental Protection Agency [EPA] National Institutes of Environmental Health Sciences [NIEHS] National Toxicology Program [NTP] U.S. Food and Drug Administration [FDA] Tox21 Assay Overview: Histone deacetylases (HDACs) are a group of epigenetic enzymes that regulate gene expression by histone deacetylation. HDACs are capable of introducing epigenetic modifications and such aberrations contribute to the onset and progression of several human diseases, thus making HDACs a popular therapeutic target. For identifying endogenous class I/II HDAC inhibitors a homogenous, luminogenic HDAC I/II cell based assay was used to measure the relative activity of class I and II HDACs from cells. Wild type HCT-116 cells were used to screen Tox21 compound libraries for identifying class I/II HDAC inhibitors.
Tox21 Assay Protocol Summary: HCT-116 cells were dispensed at 1,500 per well in 5uL of culture medium into white solid bottom 1536-well plates (Greiner Bio-One, Monroe, NC) using a Multidrop Combi (Thermo Scientific, Waltham, MA) dispenser. The assay plates were incubated at 37 C and 5% CO2 for an overnight, and then 23nL of compounds dissolved in DMSO and positive control were transferred using a Pintool station (Wako, San Diego, CA). The assay plates were incubated at 37C and 5% CO2 for 2hr. After compound treatment, 4uL of CellTiter-Glo reagent (Promega Corporation, Madison, WI) was added to each well of the assay plates using Flying Reagent Dispenser (FRD, Aurora Discovery, San Diego, CA) and incubated the assay plates at room temperature for 30min. The luminescence signal was quantified using a ViewLux plate reader (Perkin Elmer, Shelton, CT).
On the % scale 0 is the no-effect control and ±100 the full control effect; potency means the concentration at half of the fitted maximal effect.

**Q.** With `O=c1ssc(Cl)c1Cl` as the compound, how does the “activity change, negative = cytotoxicity” value read?
**A.** Its value is -17.1% (inactive).

**Q.** Which “activity change, negative = cytotoxicity” value does the source give for `Nc1ccccc1C(=O)OC/C=C/c1ccccc1` here?
**A.** Its value is -6.74% (inactive).

**Q.** With `c1ccc2cc3c(cc2c1)-c1cccc2cccc-3c12` as the compound, how does the “activity change, negative = cytotoxicity” value read?
**A.** Its value is -1.13% (inactive).

**Q.** Which “activity change, negative = cytotoxicity” value does the source give for `COc1ccc(/C(=C/C(=O)N2CCOCC2)c2ccc(Cl)cc2)cc1OC` here?
**A.** The value was 0.872% (inactive).

**Q.** With `CC(=[OH+])/C=C(/C)[O-].CC(=[OH+])/C=C(\C)[O-].CC(=[OH+])/C=C(\C)[O-].[Fe]` as the compound, how does the “activity change, negative = cytotoxicity” value read?
**A.** The value was 0.234% (inactive).

**Q.** For `CCOCCOC(C)=O`, which “activity change, negative = cytotoxicity” value is on record?
**A.** The value was -4.25% (inactive).

**Q.** With `C[C@]12CC[C@H]3[C@@H](CCC4=CC(=O)CC[C@@]43C)[C@@H]1CC[C@@H]2O` as the compound, how does the “activity change, negative = cytotoxicity” value read?
**A.** The value was 5.66% (inactive).

**Q.** Which “activity change, negative = cytotoxicity” value does the source give for `C1CCC2CCCCC2C1` (stereo not given) here?
**A.** The value was 3.21% (inactive).

**Q.** Which “activity change, negative = cytotoxicity” value does the source give for `CCOP(=S)(OCC)SCS(=O)(=O)C(C)(C)C` here?
**A.** The value was -3.52% (inactive).

**Q.** Which Potency does the source give for `[Hg+2].[I-].[I-]` here?
**A.** The Potency was 61.1 µM (active).

**Q.** With `CC(=O)Nc1ccc2c(c1)Cc1ccccc1-2` as the compound, how does the “activity change, negative = cytotoxicity” value read?
**A.** The value was 7.48% (inactive).

**Q.** Which “activity change, negative = cytotoxicity” value does the source give for `Cc1cc(C(C)(C)c2cc(C)c(O)c(C)c2)cc(C)c1O` here?
**A.** The value was -23.6% (inactive).

**Q.** For `ClC1=C(Cl)C2(Cl)C3C(Cl)C(Cl)CC3C1(Cl)C2(Cl)Cl` (stereo not given), which Potency is on record?
**A.** Its Potency is “inactive”.

**Q.** For `CCc1cc(C)cc(CC)c1-c1c(OC(=O)C(C)(C)C)n2n(c1=O)CCOCC2`, which “activity change, negative = cytotoxicity” value is on record?
**A.** Its value is -1.08% (inactive).

**Q.** With `CC(C)(C)C(O)C(Oc1ccc(-c2ccccc2)cc1)n1cncn1` (stereo not given) as the compound, how does the “activity change, negative = cytotoxicity” value read?
**A.** Its value is -0.769% (inactive).

**Q.** With `CC(=O)O[C@H]1CC[C@@]2(C)C(=CC[C@@H]3[C@@H]2CC[C@]2(C)C(=O)CC[C@@H]32)C1` as the compound, how does the “activity change, negative = cytotoxicity” value read?
**A.** The value was -3.04% (inactive).

**Q.** For `C[C@@H]1O[C@@H](O[C@@H]2C=C3CC[C@@H]4[C@H](CC[C@]5(C)[C@@H](c6ccc(=O)oc6)CC[C@]45O)[C@@]3(C)CC2)[C@H](O)[C@H](O)[C@H]1O`, which “activity change, negative = cytotoxicity” value is on record?
**A.** The value was -5.71% [at 42.5 µM] (inactive).

**Q.** For `CC(C)C1CCC(Cc2ccc(Cl)cc2)C1(O)Cn1cncn1` (stereo not given), which “activity change, negative = cytotoxicity” value is on record?
**A.** The value was -9.81% (inactive).

**Q.** For `ClC(Cl)=C(Cl)Cl`, which “activity change, negative = cytotoxicity” value is on record?
**A.** The value was -2.14% (inactive).

**Q.** With `CC1(C)C(/C=C(\Cl)C(F)(F)F)C1C(=O)OC(C#N)c1cccc(Oc2ccccc2)c1` (stereo not given) as the compound, how does the “activity change, negative = cytotoxicity” value read?
**A.** The value was -1.3% (inactive).

**Q.** With `O=C(CCl)C(Cl)Cl` as the compound, how does the “activity change, negative = cytotoxicity” value read?
**A.** The value was -0.723% (inactive).

**Q.** With `CC(=O)c1ccc(-c2ccccc2)cc1` as the compound, how does the “activity change, negative = cytotoxicity” value read?
**A.** Its value is -1.59% (inactive).

**Q.** For `Cc1cc(N=Nc2ccccc2C)ccc1N`, which “activity change, negative = cytotoxicity” value is on record?
**A.** The value was -6.92% (inactive).

**Q.** With `CCOP(=S)(OCC)OC(Cl)C(Cl)(Cl)Cl` (stereo not given) as the compound, how does the “activity change, negative = cytotoxicity” value read?
**A.** The value was -10.6% (inactive).

**Q.** For `CCCCCCCCCCCCCCCC[N+](C)(C)C`, which Potency is on record?
**A.** Its Potency is “inactive”.

**Q.** For `CC(=O)OC1(c2ccccc2)CCN(CCc2ccccc2)CC1`, which “activity change, negative = cytotoxicity” value is on record?
**A.** The value was -15.2% (inactive).

**Q.** With `CC(C)(COCC1CO1)COCC1CO1` (stereo not given) as the compound, how does the “activity change, negative = cytotoxicity” value read?
**A.** The value was 0.487% (inactive).

**Q.** For `O=c1oc2ccccc2c(O)c1Cc1c(O)c2ccccc2oc1=O`, which “activity change, negative = cytotoxicity” value is on record?
**A.** Its value is -2.08% [at 42.5 µM] (inactive).

**Q.** Which “activity change, negative = cytotoxicity” value does the source give for `Cn1[nH]nnc1=S` here?
**A.** The value was 1.67% (inactive).

**Q.** For `CC(C)(C)c1ccc(CSc2cnn(C(C)(C)C)c(=O)c2Cl)cc1`, which “activity change, negative = cytotoxicity” value is on record?
**A.** The value was -6.98% (inactive).

**Q.** For `CCOc1cc(C(C)(C)C)ccc1C1COC(c2c(F)cccc2F)=N1` (stereo not given), which “activity change, negative = cytotoxicity” value is on record?
**A.** Its value is -0.782% [at 42.5 µM] (inactive).

**Q.** For `N#CC(Cl)Cl`, which “activity change, negative = cytotoxicity” value is on record?
**A.** Its value is 3.92% (inactive).

**Q.** Which “activity change, negative = cytotoxicity” value does the source give for `CC(C)CCCCCOC(=O)c1ccccc1C(=O)OCCCCCC(C)C` here?
**A.** Its value is 10.8% (inactive).

**Q.** Which “activity change, negative = cytotoxicity” value does the source give for `Cc1cccc(OP(=O)(Oc2cccc(C)c2)Oc2cccc(C)c2)c1` here?
**A.** The value was -2.47% (inactive).

**Q.** For `Cc1cc(C(F)(C(F)(F)F)C(F)(F)F)ccc1NC(=O)c1cccc(I)c1C(=O)NC(C)(C)CS(C)(=O)=O`, which “activity change, negative = cytotoxicity” value is on record?
**A.** Its value is -1.12% [at 42.5 µM] (inactive).

**Q.** Which “activity change, negative = cytotoxicity” value does the source give for `N#CCCSCCC#N` here?
**A.** The value was -0.66% (inactive).

**Q.** With `CN(CCCC(O)c1cccnc1)N=O` (stereo not given) as the compound, how does the “activity change, negative = cytotoxicity” value read?
**A.** The value was -0.3% (inactive).

**Q.** Which “activity change, negative = cytotoxicity” value does the source give for `CCOC(=O)OC1=C(c2cc(C)ccc2C)C(=O)NC12CCC(OC)CC2` (stereo not given) here?
**A.** The value was -2.6% (inactive).

**Q.** Which “activity change, negative = cytotoxicity” value does the source give for `O=[N+]([O-])c1cc([N+](=O)[O-])c2ccccc2c1` here?
**A.** Its value is -6.53% (inactive).

**Q.** With `BrCC(Br)c1ccccc1` (stereo not given) as the compound, how does the “activity change, negative = cytotoxicity” value read?
**A.** The value was -6.09% (inactive).

— PubChem BioAssay (Tox21)
